# In PubChem BioAssay:
# Calls of active or inactive are those of the source. Unless noted, the rule behind the calls is not given here.
# Columns and labels:
# [1] = resazurin metabolic signal in HepG2 cells – cell-based, resazurin fluorescence, 24 h, PK04 Diversity Set, profiling panel (AID 1172); conditions: HepG2 viability, higher = more signal
# [2] = budding yeast growth changes without added modifier – OD600, strain BY4716, 24 h, basal condition, primary screen (AID 1173); conditions: S. cerevisiae BY4716 growth, OD600, 24 h; higher = more signal, called active from +8 up or from −8 down
# [3] = viability profiling in MM1S myeloma cells – cell-based, resazurin fluorescence, basal, 24 h, PK04 Diversity Set, profiling panel (AID 1174); conditions: higher = more signal, called active from +8 up or from −8 down;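 note: MM1S multiple myeloma cell line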
# [4] = target: Dihydroorotate dehydrogenase (quinone), mitochondrial (Plasmodium falciparum (isolate 3D7)) (UniProt Q08210); assay: inhibition of P. falciparum DHODH – biochemical, C-terminal His tag, absorbance 600 nm, primary screen (AID 1175); conditions: PfDHODH enzyme, DCIP absorbance 600 nm; higher = more signal, called active from +8 up or from −8 down;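 note: recombinant parasite enzyme with a five histidine tag at its C terminus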
# [5] = inhibition of PAO1 biofilm formation – strain PAO1, LB-PBS medium, absorbance 600 nm, primary screen (AID 1176); conditions: P. aeruginosa PAO1 growth/biofilm, A600, 12 h; higher = more signal
# [6] = growth modulation of vineyard yeast isolate – strain RM11-1a, OD600, basal, 24 h, primary screen (AID 1177);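 note: cultures grown under basal conditions with no added stressor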; conditions: S. cerevisiae RM11-1a growth, OD600, 24 h; higher = more signal, called active from +8 up or from −8 down
# [7] = growth of efflux-deficient E. coli DRC39 – strain DRC39, OD650, 24 h, E. coli filamentation inducers, primary screen (AID 1178);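 note: growth measured as culture turbidity by optical density at 650 nm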; conditions: E. coli DRC39 acrAB, higher = more signal, called active from +8 up or from −8 down
# [8] = growth of efflux-deficient E. coli DRC39 – strain DRC39, OD650, 48 h, E. coli filamentation inducers, primary screen (AID 1179);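 note: screen aims at cell division blockers that make cells filament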; conditions: E. coli DRC39 delta-acrAB growth, higher = more signal, called active from +8 up or from −8 down
# [9] = viability profiling in RPMI8226 myeloma cells – cell-based, resazurin fluorescence, basal, 24 h, PK04 Diversity Set, profiling panel (AID 1180); conditions: higher = more signal;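 note: RPMI8826 multiple myeloma cell line at 5000 cells per well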
# [10] = target: E3 ubiquitin-protein ligase XIAP (Homo sapiens) (UniProt P98170); assay: small molecules binding XIAP protein – biophysical, small-molecule microarray, fluorescence 635 nm, primary screen (AID 1181); conditions: higher = more signal;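 note: score merges 667 nm emission and signal to noise over triplicate slides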
# [11] = tested on: XIP peptide (Xip251-270) binding; assay: XIP fragment 251-270 binding compounds – biochemical, small-molecule microarray, fluorescence 635/667 nm, 0.1 µg/mL protein, primary screen (AID 1182); conditions: fluorescent protein binding, 635 nm, higher = more signal, called active from +8 up or from −8 down
# XIP peptide (Xip251-270) = assay: compounds binding XIP fragment 251-270 – biochemical, small-molecule microarray, fluorescence 635/667 nm, 0.5 µg/mL protein, primary screen (AID 1183); conditions: fluorescence 635 nm, higher = more signal
# [12] = blood-stage malaria parasite viability loss – strain 3D7, DAPI fluorescence, 100 nL, primary screen (AID 1184);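 note: parasites grown inside human red blood cells in medium with human serum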; conditions: P. falciparum 3D7 growth, 3 d, higher = more signal
# [13] = target: Homeobox protein Hox-A13 (Mus musculus) (UniProt Q62424); assay: disruptors of Hoxa13 oligonucleotide interaction – biochemical, fluorescence polarization, labeled oligonucleotide, primary screen (AID 1185); conditions: Hoxa13:DNA binding, 15 min, higher = more signal, called active from +8 up or from −8 down
# [14] = blockers of DNA damage checkpoint Chk1 activation – imaging, HeLa, hydroxyurea, phospho-Chk1 antibody, percent positive cells, primary screen (AID 1186); conditions: hydroxyurea-induced phospho-Chk1 immunofluorescence imaging, higher = more signal
# [15] = blockers of DNA damage checkpoint Chk1 activation – imaging, HeLa, hydroxyurea, phospho-Chk1 nuclear intensity, primary screen (AID 1187); conditions: hydroxyurea-induced phospho-Chk1 immunofluorescence imaging, higher = more signal
# Chain of Homeobox protein Hox-A13 (Mus musculus) (Q62424 whole entry, looked up): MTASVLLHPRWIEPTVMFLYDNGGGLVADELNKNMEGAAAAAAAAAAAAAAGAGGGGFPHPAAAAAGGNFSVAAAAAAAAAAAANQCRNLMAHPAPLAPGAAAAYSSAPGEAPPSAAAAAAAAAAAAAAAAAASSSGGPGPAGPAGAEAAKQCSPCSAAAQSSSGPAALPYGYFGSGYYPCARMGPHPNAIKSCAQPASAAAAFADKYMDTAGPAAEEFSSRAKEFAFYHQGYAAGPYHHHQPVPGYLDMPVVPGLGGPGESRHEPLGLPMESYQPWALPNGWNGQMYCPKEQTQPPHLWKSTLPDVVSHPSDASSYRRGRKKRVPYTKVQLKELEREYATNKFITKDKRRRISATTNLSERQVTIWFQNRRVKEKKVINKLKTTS
# Chain of Dihydroorotate dehydrogenase (quinone), mitochondrial (Plasmodium falciparum (isolate 3D7)) (Q08210 whole entry, looked up): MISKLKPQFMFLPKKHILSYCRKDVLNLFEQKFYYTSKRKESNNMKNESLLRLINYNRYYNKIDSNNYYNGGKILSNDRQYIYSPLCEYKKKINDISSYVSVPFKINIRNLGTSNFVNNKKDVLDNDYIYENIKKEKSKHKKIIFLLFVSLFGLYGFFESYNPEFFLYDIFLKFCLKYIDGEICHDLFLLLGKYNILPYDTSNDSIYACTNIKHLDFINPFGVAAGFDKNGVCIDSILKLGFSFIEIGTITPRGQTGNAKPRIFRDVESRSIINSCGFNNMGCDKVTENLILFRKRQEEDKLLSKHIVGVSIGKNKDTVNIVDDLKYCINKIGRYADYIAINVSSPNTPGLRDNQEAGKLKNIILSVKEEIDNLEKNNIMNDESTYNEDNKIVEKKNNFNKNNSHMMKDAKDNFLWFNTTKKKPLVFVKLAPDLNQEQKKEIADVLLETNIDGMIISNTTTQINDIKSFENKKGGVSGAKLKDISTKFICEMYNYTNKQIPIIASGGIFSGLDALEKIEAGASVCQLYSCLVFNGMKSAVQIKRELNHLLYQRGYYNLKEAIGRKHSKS
# Chain of E3 ubiquitin-protein ligase XIAP (Homo sapiens) (P98170 whole entry, looked up, the tested form may be a part): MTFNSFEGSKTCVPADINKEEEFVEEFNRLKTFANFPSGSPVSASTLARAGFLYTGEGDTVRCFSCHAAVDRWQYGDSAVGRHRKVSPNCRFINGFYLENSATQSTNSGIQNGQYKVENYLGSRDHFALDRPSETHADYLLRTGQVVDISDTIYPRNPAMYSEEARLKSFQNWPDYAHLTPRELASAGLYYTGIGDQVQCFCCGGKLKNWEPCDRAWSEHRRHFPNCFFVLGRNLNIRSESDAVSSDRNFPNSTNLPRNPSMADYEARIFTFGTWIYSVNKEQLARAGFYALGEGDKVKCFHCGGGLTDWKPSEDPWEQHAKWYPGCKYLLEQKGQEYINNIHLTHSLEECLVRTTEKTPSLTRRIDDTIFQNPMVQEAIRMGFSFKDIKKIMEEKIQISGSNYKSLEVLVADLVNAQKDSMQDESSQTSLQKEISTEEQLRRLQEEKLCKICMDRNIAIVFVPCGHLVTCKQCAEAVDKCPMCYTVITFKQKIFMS
Structure (SMILES),z-score [1],z-score [2],z-score [3],composite z-score [4],z-score [5],z-score [6],z-score [7],z-score [8],z-score [9],composite z-score [10],composite z-score [11],composite z-score (XIP peptide (Xip251-270)),z-score [12],z-score [13],z-score [14],z-score [15]
[N-]=[N+]=NCc1ccccc1[C@@H]1OC(c2ccc(OCCCO)cc2)=N[C@]1(CCS(=O)(=O)c1ccccc1)C(=O)NCCN1CCOCC1,-1.13,-0.276 (inactive),-0.346 (inactive),0.328 (inactive),0.286 (inactive),0.935 (inactive),0.239 (inactive),0.564 (inactive),-0.185,0.703,1.16 (inactive),0.853,-2.19,-2.41 (inactive),0.0054 (inactive),-0.373 (inactive)
COc1ccc([Si](C)(C)[C@H]2[C@H](CC(=O)N3CCC[C@H]3CO)O[C@@]3(C(=O)N(Cc4cccc(N5C(=O)c6cccc7cccc5c67)c4)c4ccccc43)[C@@H]2C)cc1,-1.13,0.547 (inactive),-0.712 (inactive),-1.74 (inactive),0.495 (inactive),1 (inactive),-0.672 (inactive),-0.881 (inactive),-1.28,0.013,0.397 (inactive),0.674,-1.72,-3.25 (inactive),-0.0887 (inactive),-0.429 (inactive)
COc1ccc([C@H]2C[C@H]3C(Br)=C[C@@H]2C(=O)[C@]32CO2)cc1,0.158,-6.22 (inactive),-0.0566 (inactive),1.03 (inactive),-0.647 (inactive),0.844 (inactive),1.75 (inactive),0.406 (inactive),0.869,-0.0292,-0.244 (inactive),-0.22,-0.518,-0.444 (inactive),0.0297 (inactive),-0.237 (inactive)
CC(C)(C)OC(=O)CC[C@]12N=C(c3ccc(OCCCO)cc3)O[C@H]1c1ccccc1N(CCS(=O)(=O)c1ccccc1)C2=O,0.0763,0.688 (inactive),-3.32 (inactive),0.017 (inactive),2.21 (inactive),1.84 (inactive),0.908 (inactive),0.0504 (inactive),-1.19,0.0761,1.11 (inactive),0.781,-1.96,-2.7 (inactive),-0.266 (inactive),-0.249 (inactive)
[N-]=[N+]=NCc1ccccc1[C@H]1OC(c2ccc(OCCCO)cc2)=N[C@@]1(Cc1ccccc1)C(=O)NCc1ccccc1,0.294,-0.223 (inactive),-0.666 (inactive),-0.407 (inactive),0.702 (inactive),0.747 (inactive),0.431 (inactive),0.0009 (inactive),-0.34,0.58,0.212 (inactive),0.471,-2.49,2.55 (inactive),-0.287 (inactive),-0.083 (inactive)
O=C(O)[C@@]1(CCS(=O)(=O)c2ccccc2)COC(c2ccc(OCCCO)cc2)=N1,0.444,0.0291 (inactive),-0.21 (inactive),0.0614 (inactive),-0.347 (inactive),-0.197 (inactive),-0.43 (inactive),-0.216 (inactive),0.0149,0.0767,-0.0596 (inactive),-0.271,0.917,-2.82 (inactive),-0.333 (inactive),-0.52 (inactive)
CCOC(=O)C[C@H]1[C@H](OC(=O)Cc2ccc3c(c2)OCO3)[C@@H](NC(=O)c2ccc(-c3ccccc3)cc2)c2cc(OCCCO)ccc2N1C(=O)Cc1ccc(OC)cc1,0.366,-1.02 (inactive),0.322 (inactive),-1.32 (inactive),-0.0178 (inactive),-1.82 (inactive),0.261 (inactive),0.877 (inactive),0.489,0.179,0.784 (inactive),0.0066,-1.72,-1.61 (inactive),-0.324 (inactive),-0.116 (inactive)
CC(C)(C)C(=O)N[C@@H](c1ccc(Cl)cc1)[C@]1(C)C[C@H]1C1CCCCC1,-0.608,-0.507 (inactive),-0.385 (inactive),-0.554 (inactive),1.03 (inactive),0.473 (inactive),-0.196 (inactive),-0.27 (inactive),-0.231,0.261,0.398 (inactive),0.837,-0.827,2.32 (inactive),-1.19 (inactive),-0.627 (inactive)
COCCOC(=O)N1C(=O)[C@@]2(c3cc(C#CC4=CCCCC4)ccc31)[C@H](C(=O)Nc1nc3ccccc3s1)[C@H]1C(=O)O[C@H](c3ccccc3)[C@H](c3ccccc3)N1[C@@H]2c1ccccc1OCCO,0.444,0.794 (inactive),-0.386 (inactive),1.37 (inactive),1.16 (inactive),1.99 (inactive),-0.653 (inactive),-0.883 (inactive),-0.575,-0.05,0.494 (inactive),0.698,-2.04,1.67 (inactive),-0.169 (inactive),-0.114 (inactive)
COc1ccc([Si](C)(C)[C@H]2[C@H](CCO)O[C@@]3(C(=O)N(Cc4ccc(N5C(=O)COc6ccccc65)cc4)c4ccccc43)[C@@H]2C)cc1,-1.97,0.573 (inactive),-4.21 (inactive),-0.349 (inactive),3.06 (inactive),3.3 (inactive),0.404 (inactive),-0.288 (inactive),-5.05,0.144,0.0409 (inactive),0.254,-1.95,-0.911 (inactive),-0.661 (inactive),-1.02 (inactive)
C=CC[C@@]1(C(=O)NCc2ccccc2)N=C(c2ccc(OCCCO)cc2)O[C@@H]1c1ccccc1N=[N+]=[N-],-0.453,0.669 (inactive),-2.2 (inactive),1.92 (inactive),1.16 (inactive),2.07 (inactive),0.335 (inactive),-0.899 (inactive),-0.829,0.0736,0.0885 (inactive),0.764,-1.92,-1.72 (inactive),-0.334 (inactive),-0.183 (inactive)
COC(=O)[C@@]1(Cc2ccc(F)cc2)[C@H]2c3cc(C(=O)N(C)C)n(Cc4nc5ccccc5[nH]4)c3C[C@H]2CN1C(=O)c1ccccc1,0.455,0.681 (inactive),-0.534 (inactive),0.0187 (inactive),0.315 (inactive),0.22 (inactive),-0.0051 (inactive),0.12 (inactive),-0.187,0.338,0.642 (inactive),0.817,-0.593,-3.68 (inactive),-0.11 (inactive),-0.0626 (inactive)
CCCC[C@@H]1C[C@H]1[C@@H](NC(=O)c1ccco1)c1ccc(C(=O)OC)cc1,-0.351,0.788 (inactive),-0.184 (inactive),-0.271 (inactive),0.812 (inactive),-0.716 (inactive),-1.03 (inactive),-0.489 (inactive),-0.826,0.104,-0.687 (inactive),-0.16,-0.941,0.198 (inactive),0.29 (inactive),0.0944 (inactive)
COC(=O)C(CC#Cc1ccc2c(c1)[C@]1(C(=O)N2)[C@H](c2ccc(O)cc2)N2[C@H](c3ccccc3)[C@H](c3ccccc3)OC(=O)[C@H]2[C@@H]1C(=O)Nc1nc2ccccc2s1)C(=O)OC,0.0384,-1.11 (inactive),1.05 (inactive),-5.21 (inactive),1.27 (inactive),-1.44 (inactive),0.666 (inactive),1.04 (inactive),0.12,-0.313,1.09 (inactive),0.833,-0.591,-0.645 (inactive),-0.0827 (inactive),-0.46 (inactive)
CC(C)(C)OC(=O)CC[C@@]1(C(=O)NCCN2CCOCC2)N=C(c2ccc(OCCCO)cc2)O[C@@H]1c1ccccc1N=[N+]=[N-],-0.583,-0.643 (inactive),-1.76 (inactive),-0.462 (inactive),0.41 (inactive),0.0002 (inactive),-0.0723 (inactive),-0.169 (inactive),-0.601,0.0877,0.171 (inactive),0.401,-1.85,-3.61 (inactive),0.17 (inactive),0.297 (inactive)
O=C1C2C=CC(C(O)C(c3ccccc3)c3ccccc3)N(n3cnnc3)C2C(=O)N1Cc1ccccc1 (stereo not drawn),0.264,-1.94 (inactive),-1.15 (inactive),-0.436 (inactive),0.285 (inactive),-0.255 (inactive),-0.514 (inactive),-0.305 (inactive),-1.11,0.223,0.23 (inactive),0.664,-0.528,-3.79 (inactive),0.414 (inactive),-0.402 (inactive)
CN1C(=O)C2C=CC(C(O)C3CC=CCC3)N(NC(=O)OC(C)(C)C)C2C1=O (stereo not drawn),-1.53,-0.0428 (inactive),-0.784 (inactive),0.123 (inactive),0.503 (inactive),-0.0874 (inactive),-0.791 (inactive),-0.688 (inactive),-1,0.579,0.947 (inactive),0.539,0.849,-2.05 (inactive),0.867 (inactive),0.509 (inactive)
COCCOC(=O)N1C(=O)[C@@]2(c3cc(C#CC4(O)CCCCCC4)ccc31)[C@H](c1ccc(O)cc1)N1[C@H](c3ccccc3)[C@H](c3ccccc3)OC(=O)[C@H]1[C@@H]2C(=O)Nc1nc2ccccc2s1,-0.181,-0.213 (inactive),0.0851 (inactive),0.811 (inactive),0.51 (inactive),0.443 (inactive),-0.239 (inactive),0.208 (inactive),-0.815,0.0679,1.18 (inactive),0.708,-0.326,-1.3 (inactive),0.227 (inactive),0.428 (inactive)
